Screening data deposited in PubChem BioAssay by National Center for Advancing Translational Sciences (NCATS).
Sm TGR inh: qHTS Assay for the Inhibitors of Schistosoma Mansoni Peroxiredoxins; purified TGR, DTNB reduction, TNB absorbance 405 nm; Potency, µM (titrated, usually from 114 µM), usual class: inhibitors; hit rate 3% among 360,000; also: nearly all actives have a fitted effect of over 60% in size
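TGR 20 nM + NADPH 100 uM (dispensed conc.), cpd preinc 15 min RT; start with NADPH (500 uM addition) then DTNB (15 mM addition). Kinetic TNB absorbance, 405 nm filter. Four-parameter Hill fit across titration.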
SARS PLpro yeast: qHTS of Yeast-based Assay for SARS-CoV PLP. S. cerevisiae expressing SARS-CoV PLpro, growth rescue. Potency, µM (doses to about 32.9 µM), actives largely listed as activators. hit rate 0.19% among 330,000. AID 485353, 2010; calls by dose curve; also: nearly all actives have a fitted effect of over 55% in size
Pf growth 48h: Primary qHTS for delayed death inhibitors of the malarial parasite plastid, 48 hour incubation; P. falciparum luciferase growth in erythrocytes, 48 h; Potency, µM (titrated, usually from 28.7 µM), hits mostly inhibitors; hit rate 5.9% among 310,000; AID 504832, 2011
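Luciferase-expressing P. falciparum in infected erythrocytes (2% hematocrit, 0.1% parasitemia final) in RPMI 1640/0.5% Albumax were exposed to compound for 48 hours at 37 C, 5% CO2; growth read as luminescence.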
AmpC no deterg: qHTS Inhibitors of AmpC Beta-Lactamase (assay without detergent); AmpC nitrocefin hydrolysis, absorbance 480 nm, 0.0001% Triton; P00811; Potency, µM (highest dose often 57.1 µM), actives largely listed as inhibitors; hit rate 0.52% among 330,000; also: nearly all actives have a fitted effect of over 20% in size
Target sequence (P00811 whole entry, looked up): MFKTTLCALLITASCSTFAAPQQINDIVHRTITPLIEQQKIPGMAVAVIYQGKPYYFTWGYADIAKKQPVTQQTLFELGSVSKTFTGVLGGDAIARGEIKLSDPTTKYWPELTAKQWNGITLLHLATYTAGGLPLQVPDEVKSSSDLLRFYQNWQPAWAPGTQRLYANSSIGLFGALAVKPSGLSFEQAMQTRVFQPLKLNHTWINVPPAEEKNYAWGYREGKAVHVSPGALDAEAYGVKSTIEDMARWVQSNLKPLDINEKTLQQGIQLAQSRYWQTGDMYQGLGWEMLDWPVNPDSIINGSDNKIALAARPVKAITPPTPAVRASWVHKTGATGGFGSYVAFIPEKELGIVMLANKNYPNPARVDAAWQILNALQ
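20 mM phosphate pH 7.0 + 0.01% (detergent screen) or 0.0001% Triton X-100; 5.3 nM AmpC reagent; cpd preinc 15 min RT; nitrocefin (800 uM stock) to start; A480 q20 s × 4 min; Activity was normalised to no-enzyme and no-compound control wells.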
AmpC inh detg: qHTS Inhibitors of AmpC Beta-Lactamase (assay with detergent) | P00811 | Potency, µM (top dose mostly 114 µM), usual class: inhibitors | AID 485294, 2010 | AmpC hydrolysis of nitrocefin, absorbance 480 nm, 0.01% Triton | hit rate 0.041% among 370,000; also: nearly all actives have a fitted effect of over 25% in size
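AmpC (5.3 nM in the dispensed reagent) in 20 mM phosphate pH 7.0 with 0.01% (detergent screen) or 0.0001% Triton X-100 was preincubated with compounds for 15 min at room temperature. Nitrocefin was then added from an 800 uM solution, and hydrolysis was followed at 480 nm.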
Pf growth 96h: Primary qHTS for delayed death inhibitors of the malarial parasite plastid, 96 hour incubation. AID 504834, 2011. P. falciparum luciferase reporter growth, 96 h. Potency, µM (highest dose often 28.7 µM), hits mostly inhibitors. hit rate 6.9% among 320,000
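Two-generation exposure (96 h) targets delayed-death phenotype. Reporter parasites carrying integrated firefly luciferase, in red cells at 2% hematocrit and 0.05% parasitemia final, kept at 37 C, 5% CO2; luminescence loss indicates inhibition.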
Large screens that a line does not name were inactive. Only some compounds are listed: those with a hit (about 12% of all), similar ones and a draw of the others. Unless noted, calls follow the shape of the dose curve; as a rule, active = well fitted curve in the direction sought with a large enough effect; inconclusive = small, poorly fitted or top-dose-only effect, or another doubt; inactive = no such curve, though single readings can be large; an effect the other way counts as inactive or inconclusive.

O=C(NCc1ccc2c(c1)OCO2)c1ccc2c(c1)C(=O)N(Cc1cccnc1)C2=O	SARS PLpro yeast inconclusive, Pf growth 96h inconclusive
O=C(CO/N=C/c1ccccc1)N1c2ccccc2Oc2ccccc21	Pf growth 48h 12µM, Pf growth 96h inconclusive
COc1ccc(S(N)(=O)=O)cc1C(=O)OCCCC(=O)c1ccccc1	Pf growth 48h inconclusive, Pf growth 96h 15µM
CCCSc1ccc([C@H]2N[C@@](CC(C)C)(C(=O)OC)[C@H]3C(=O)N(CC)C(=O)[C@@H]23)cc1	none (no result: Sm TGR inh, Pf growth 48h, AmpC inh detg, Pf growth 96h)
CC(C)OC(=O)/C(C#N)=C/c1ccc(-c2ccc(Cl)c(Cl)c2)o1	none (no result: SARS PLpro yeast, Pf growth 48h, AmpC no deterg, Pf growth 96h)
CCOC(=O)c1c(CSc2nc(C)cc(C)c2C#N)n(C)c2cc(Br)c(OC(C)=O)cc12	Pf growth 48h inconclusive, Pf growth 96h inconclusive
Cc1ccc(C)c(N(C)C(=O)CCS(=O)(=O)c2cccc3nonc23)c1	Sm TGR inh 20µM
Cc1cc(C(=O)N2CCN(C(c3ccccc3)c3ccccc3)CC2)no1	Pf growth 48h 9.3µM, Pf growth 96h inconclusive
CCOCCCNC(=S)N1C2CCC1CC(NC(=O)NC1CCCCC1)C2 (centres undefined)	Pf growth 48h inconclusive, AmpC no deterg 0.32µM
COc1ccc(-n2cc(-c3ccccc3)[n+]3c2CCCCC3)cc1	Pf growth 48h 1.04µM, Pf growth 96h 0.928µM
CCn1nccc1C(=O)Nc1ccc(C(=O)OC(C)C)cc1	AmpC inh detg inconclusive
CCN1C(=O)C(Cc2nc3ccccc3c(=O)n2-c2ccc(OC)cc2)c2ccccc21 (centres undefined)	none (no result: SARS PLpro yeast, Pf growth 48h, AmpC no deterg, Pf growth 96h)
Cc1ccc(-c2ccc(=O)n(CC(=O)Nc3ccc(F)c(Cl)c3)n2)cc1C	none (no result: SARS PLpro yeast, Pf growth 48h, AmpC no deterg, Pf growth 96h)
CC(C)(C)c1ccc(-c2nc(O)c(CC(=O)O)s2)cc1	none
O=C1NC(=O)N(c2ccccc2)C(=O)/C1=C/c1ccoc1	none
CCN(CC)C(=O)c1nc[nH]c1C(=O)N1CCc2ccccc2C1	none
CCOC(=O)c1[nH]c(COC(=O)CCCOc2ccccc2)c(C(=O)OCC)c1C	Pf growth 48h 13.1µM, Pf growth 96h inconclusive
Cc1ccc(S(=O)(=O)Nc2cc(C(F)(F)F)ccc2N2CCOCC2)cc1C	Pf growth 48h 3.3µM, Pf growth 96h inconclusive
Cc1ccc(C2(CC(=O)Nc3nccs3)CCOC(C(C)C)C2)cc1 (centres undefined)	Pf growth 48h inconclusive
CCOC(=O)c1c(NC(=O)c2ccc(S(=O)(=O)N(CC(C)C)CC(C)C)cc2)sc2c1CCN(CC)C2	none (no result: SARS PLpro yeast, Pf growth 48h, AmpC no deterg, Pf growth 96h)
CCN(CC#CCC(O)(c1ccccc1)c1ccccc1)C(C)C	Pf growth 48h 8.3µM, Pf growth 96h inconclusive
CC(=O)OCC(=O)c1ccc2ccn(C(C)=O)c2c1	AmpC inh detg inconclusive, Pf growth 96h 10µM
CCCC(=O)Nc1nnc(S(=O)(=O)N(C)Cc2ccco2)s1	Sm TGR inh 4.5µM
CCCCn1c(=N)n(CC(O)COc2ccccc2)c2ccccc21 (centres undefined)	Pf growth 48h 5.2µM, Pf growth 96h inconclusive
CSc1n[nH]c(-c2sccc2OCc2ccc(C)cc2)n1	Pf growth 48h inconclusive, Pf growth 96h 4.15µM
COC(=O)[C@@]12CCCCN1[C@H](c1ccc(-c3ccccc3)c(OC)c1)[C@H]1C(=O)N(C)C(=O)[C@H]12	none (no result: Sm TGR inh, Pf growth 48h, AmpC inh detg, Pf growth 96h)
O=C(NCCc1cnccn1)C1CCC(=O)N(Cc2ccc(Cl)cc2)C1 (centres undefined)	none
CC(=O)C1=C(C)OC(N)=C(C#N)C1c1cccc([N+](=O)[O-])c1 (centres undefined)	Sm TGR inh 14µM
COc1ccc(C(=O)NCc2ccc3c(c2)OCO3)cc1S(=O)(=O)N(C)Cc1ccccc1	none
CNC(=S)Nc1cccc(-c2cnc3ccccc3n2)c1	Sm TGR inh 11µM, AmpC inh detg inconclusive
COc1ccc(NC(=S)Nc2ccc3nsnc3c2)cc1	Sm TGR inh 40µM, AmpC inh detg inconclusive, Pf growth 96h 0.23µM
Cc1cc(N2CCN(C)CC2)nc2ccc(NC(=S)N3CCN(c4ccc(Cl)cc4)CC3)cc12	Pf growth 48h 13µM
COc1ccccc1CNC(=O)C1CCN(Cc2nc(-c3cccc(Cl)c3)oc2C)CC1	Pf growth 48h 10µM
O=C(NCCC(=O)N(Cc1ccco1)Cc1cccs1)c1ccccc1Cl	Sm TGR inh 45µM, Pf growth 48h inconclusive, Pf growth 96h inconclusive
N#Cc1cc2sc3nnc(-c4ccncc4)n3c2cc1C#N	Pf growth 48h 13.1µM, AmpC inh detg inconclusive, Pf growth 96h inconclusive
COc1ccc(Cl)c(N2CCN(CCCNC(=O)Nc3ccc(C)cc3)CC2)c1	Pf growth 48h 13µM, AmpC inh detg inconclusive (no result: Pf growth 96h)
COc1cc2c3c(c1OC)C1(C=CC(=O)C=C1)CC3N(C(=O)CCC(=O)O)CC2 (centres undefined)	Pf growth 48h 2.1µM
COc1cccc(NC(=O)Nc2nnc(CC(=O)Nc3ccccc3)s2)c1	Pf growth 48h inconclusive, AmpC no deterg 11µM, Pf growth 96h inconclusive
CCOc1ccc(S(=O)(=O)Nc2ccc(C(=O)N3CCCC3)cc2)cc1C(N)=O	Pf growth 96h inconclusive
COc1ccc(CCNc2ncnc3[nH]ncc23)cc1OC	Pf growth 96h 15µM
Cc1nn(Cc2ccccc2)c(C)c1NC(=O)c1cc2nc(-c3ccco3)cc(C(F)(F)F)n2n1	Sm TGR inh inconclusive, Pf growth 48h 11.7µM
Cc1cc(NC(=O)COC(=O)C2COc3ccccc3O2)no1 (centres undefined)	AmpC inh detg inconclusive, Pf growth 96h 10.4µM
Cc1cc(C)n(CC(=O)N/N=C/c2ccc([N+](=O)[O-])s2)n1	Pf growth 48h inconclusive
CCOC(=O)c1[nH]c(C)c(CCC(=O)Nc2c(C)cc(C)cc2C)c1C	none (no result: SARS PLpro yeast, Pf growth 48h, AmpC no deterg, Pf growth 96h)
COc1ccc(NC(=O)CN(C)C(=O)c2cc(-c3ccco3)nc3ccccc23)cc1	Sm TGR inh 5.01µM, Pf growth 48h inconclusive, Pf growth 96h inconclusive
COc1ccc(S(=O)(=O)N2CCN(C(=O)c3c(C)nn(-c4ccccc4)c3Cl)CC2)cc1	Pf growth 96h 4.65µM
CCn1c(SCC(=O)c2cccs2)nnc1-c1ccco1	Sm TGR inh 44.7µM
Cc1ccc(O)c2ncccc12	Pf growth 96h inconclusive (no result: Sm TGR inh, SARS PLpro yeast, AmpC no deterg, AmpC inh detg)
COc1cc(/C=N/NC(=O)c2ccc(O)cc2)ccc1OCC(=O)Nc1cccc([N+](=O)[O-])c1	Pf growth 96h 10µM
CC(=O)C1=C(C)OC(N)=C(C#N)C1c1cc([N+](=O)[O-])ccc1Cl (centres undefined)	Sm TGR inh 22µM
COc1ccc(-c2cc(C(F)(F)F)nc(SCC(=O)NC(C)c3ccccc3)n2)cc1 (centres undefined)	none (no result: SARS PLpro yeast, Pf growth 48h, AmpC no deterg, Pf growth 96h)
